# HP1b chromo inh = inhibitors of HP1-beta chromodomain binding to methylated histone tails; P83916; AlphaScreen HP1-beta / biotin-H3K9me3 peptide binding; Potency, µM (titrated, usually from 114 µM), for the others: at the highest dose activity change, negative = inhibition, hits mostly inhibitors; hit rate 0.56% among 390,000; further: nearly all actives have a fitted effect of over 70% in size
#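 AlphaScreen: HP1-beta (50 nM) preformed 30 min with biotin-H3(1-18)K9me3 peptide (50 nM) in PBS pH 7.4, 0.01% Tween-20. Compound added for 30 min at RT, then streptavidin donor/nickel chelate acceptor beads (10 ug/mL) for 30 min.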
# BAZ2B inh = BAZ2B (human) inhibition. hit rate 4.4% among 360,000. AlphaScreen BAZ2B-H3K14Ac peptide displacement. Q9UIF8. Potency, µM (doses to about 114 µM), for inactives: at the top dose activity change, negative = inhibition, usual class: inhibitors; further: on the % scale 0 is the no-effect control and ±100 the full control effect; nearly all actives have a fitted effect of over 60% in size
#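 In this displacement format the biotinylated H3(5-23) peptide acetylated at Lys14 serves as ligand at 50 nM, with BAZ2B at 50 nM in PBS pH 7.4 containing 0.01% Tween-20. Donor and acceptor beads are 10 ug/mL final.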
# G9a inh = G9a (human) methyltransferase inhibition | Q96KQ7 | G9a H3K9 monomethylation, AlphaScreen, 2 h | Potency, µM (series often up to 102 µM), inactives show at the top dose activity, negative = inhibition, usual class: inhibitors | hit rate 8.8% among 350,000; further: on the % scale 0 is the no-effect control and ±100 the full control effect; nearly all actives have a fitted effect of over 75% in size
#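 Step 1: enzyme (final 20 nM) with compound, 15 min RT. Step 2: substrate peptide 500 nM and SAM 20 uM, 2 h RT. Step 3: anti-H3K9me1 antibody and AlphaScreen beads, 10 min, then plate read.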
# ALOX12 inh = blocks human arachidonate 12S-lipoxygenase. P18054. purified 12hLO, xylenol orange hydroperoxide absorbance. Potency, µM (titrated, usually from 108 µM), for the others: at the highest dose activity change, negative = inhibition, most hits filed as inhibitors. hit rate 1.1% among 580,000; further: on the % scale 0 is the no-effect control and ±100 the full control effect
#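 Hydroperoxide product was detected by ferrous iron/xylenol orange as the 573 to 405 nm absorbance ratio. Arachidonic acid at 40 uM (final) was turned over for 30 min at room temperature by 150 nM human 12hLO, pH 7.0 Hepes buffer, after 15 min compound preincubation.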
# Sfp PPTase inh = Sfp phosphopantetheinyl transferase inhibition; Q9F4F7; hit rate 3.5% among 310,000; Potency, µM, for inactives: largest response in the series, negative = inhibition, most hits filed as inhibitors; Biochemical Sfp PPTase activity, qHTS;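 further: the enzyme is Sfp with the accession as filed and its product quenches rhodamine fluorescence; 0% = enzyme reaction without inhibitor and -100% = no enzyme wells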
#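 With Hepes-Na pH 7.6 buffer containing 10 mM MgCl2, Sfp (15 nM) modified BHQ-2-YbbR (12.5 uM) using rhodamine-CoA (5 uM). Two reads 30 minutes apart at 525/598 nm yielded each well's rate.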
# JMJD2A Tudor = blocks the human JMJD2A Tudor domain; AID 504339; hit rate 4.4% among 390,000; O75164; Potency, µM (top dose mostly 114 µM), for the others: at the highest dose activity change, negative = inhibition, actives largely listed as inhibitors; AlphaScreen JMJD2A-Tudor / H3K4me3 peptide binding; further: on the % scale 0 is the no-effect control and ±100 the full control effect; nearly all actives have a fitted effect of over 50% in size
# Target sequence (O75164 whole entry, looked up, the tested form may be a part): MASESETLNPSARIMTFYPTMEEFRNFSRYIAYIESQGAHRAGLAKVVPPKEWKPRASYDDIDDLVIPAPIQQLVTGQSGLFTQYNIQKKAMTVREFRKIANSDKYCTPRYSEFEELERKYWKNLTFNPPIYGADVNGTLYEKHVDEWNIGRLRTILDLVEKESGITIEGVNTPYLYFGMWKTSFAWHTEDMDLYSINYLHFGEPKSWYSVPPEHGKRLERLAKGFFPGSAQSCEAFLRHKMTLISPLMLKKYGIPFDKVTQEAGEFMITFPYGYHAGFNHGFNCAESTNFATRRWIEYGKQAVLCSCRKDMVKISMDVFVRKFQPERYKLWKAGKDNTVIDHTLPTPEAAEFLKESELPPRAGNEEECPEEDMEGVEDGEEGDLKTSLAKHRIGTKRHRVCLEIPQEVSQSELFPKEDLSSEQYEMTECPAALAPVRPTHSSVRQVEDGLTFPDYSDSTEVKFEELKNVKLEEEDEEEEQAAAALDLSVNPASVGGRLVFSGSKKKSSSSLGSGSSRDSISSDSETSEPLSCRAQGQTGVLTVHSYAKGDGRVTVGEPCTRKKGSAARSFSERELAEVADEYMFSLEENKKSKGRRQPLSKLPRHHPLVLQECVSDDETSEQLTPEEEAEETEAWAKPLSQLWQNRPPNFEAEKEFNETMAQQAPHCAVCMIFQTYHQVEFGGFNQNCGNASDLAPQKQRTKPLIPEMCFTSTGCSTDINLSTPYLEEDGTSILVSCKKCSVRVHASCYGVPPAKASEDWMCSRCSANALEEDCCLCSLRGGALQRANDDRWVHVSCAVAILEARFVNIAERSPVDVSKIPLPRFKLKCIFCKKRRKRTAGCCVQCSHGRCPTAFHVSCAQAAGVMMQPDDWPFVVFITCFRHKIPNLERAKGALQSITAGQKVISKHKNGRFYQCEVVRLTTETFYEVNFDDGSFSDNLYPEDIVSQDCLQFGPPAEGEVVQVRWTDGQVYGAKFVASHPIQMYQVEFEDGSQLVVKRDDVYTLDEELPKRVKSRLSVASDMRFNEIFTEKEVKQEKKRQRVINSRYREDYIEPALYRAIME
# The depositor's hits bear a star; i = inactive; ? = inconclusive; nt = no result shown; ! = repeats disagree; [ ] = another dose, or the depositor's remark. A selection: hits, their analogues and other compounds. The true share with any hit is near 8.7%. The call rests on the fitted dose curve; in most records, active means well fitted curve in the direction sought with a large enough effect; inconclusive means small, poorly fitted or top-dose-only effect, or another doubt; inactive means no such curve, though single readings can be large; an effect the other way counts as inactive or inconclusive. Potency means the concentration at half of the fitted maximal effect.
SMILES,HP1b chromo inh,BAZ2B inh,G9a inh,ALOX12 inh,Sfp PPTase inh,JMJD2A Tudor
CCOCCCNC(=O)/C=C/c1ccc(OC)cc1,nt,nt,nt,48%,nt,nt
CNc1nccc(N2CCC(CC(=O)NCCC(C)C)CC2)n1,nt,nt,nt,15%,nt,nt
CCCC(=O)N(c1ccc2oc(C)c(C(C)=O)c2c1)S(=O)(=O)c1ccc(C(=O)O)cc1,-3%,-2%,35µM*,-27%,12%,-14%
COc1cc(C2C(C(C)=O)=C(O)C(=O)N2c2ccc(Br)cn2)ccc1O (stereo unspecified),-1%,?,2%[0.0925 µM],?,-7%,89µM*
CN(CCOc1cccc(Cl)c1)Cc1nc(N)nc(N)n1,nt,nt,nt,-16%,nt,nt
CCN(CC)CCNC(=O)c1ccc(NC(C)=O)cc1,32%,-19%,-9%[59 µM],1%,6%,-1%
CCOc1ccccc1OCCN1CCCC1,-17%,-26%,79µM*,?,12%,20µM*
Cc1ccc(S(=O)(=O)Nc2nc(C)c(NC(=O)OCCCl)s2)cc1,-5%,?,1%[2.33 µM],?,50µM*,-33%
Cc1ccc(OC2=NS(=O)(=O)c3ccccc32)cc1,39%,?,?,?,13%,?
CSc1nc(C=Nc2ccccc2Cl)c(O)n1Cc1cccc(Cl)c1,5%,-19%,nt,?,-21%,79µM*
COC1CCCN(Cc2c(C(=O)N3CCN(C4CCCCC4)CC3)nc3ccccn23)C1 (stereo unspecified),26%,?,79µM*,?,12%,-12%
CC1CCN(C(=O)N[C@@H](Cc2ccccc2)C(=O)O)CC1,5%,20%,-6%,-14%,26%,-13%
CC(C)c1ccc(NC(=O)C2CCN(c3cc(C(F)(F)F)ncn3)CC2)cc1,nt,nt,nt,16%,nt,nt
CN(Cc1ccsc1)C(=O)CCc1nnc(Cc2c[nH]c3ccccc23)o1,-16%,-1%,9%,-23%,31%,45µM*
CC(OC(=O)CCC1CCCCC1)C(=O)Nc1ccc(S(N)(=O)=O)cc1 (stereo unspecified),12%,7%,56µM*,-11%,nt,-16%
Cc1cccc(C)c1NC(=O)c1ccc(-c2ccc(Cl)cc2Cl)o1,41%,-6%,-29%,362%,-12%,-19%
O=C(Nc1ccccc1C(=O)NC(Cc1ccc(O)cc1)C(=O)O)c1ccccc1 (stereo unspecified),6%,-16%,45µM*,-20%,13%,-14%
C(=Nc1ccc(Nc2ccccc2)cc1)c1ccc2ccccc2c1,?,35µM*,1.6µM*,nt,45µM*,?
O=C(NCc1ccco1)C1CC(c2ccccc2)CN(C(=O)c2ccoc2)C1 (stereo unspecified),nt,nt,nt,-13%,nt,nt
O=C(CSc1nc2cc(Cl)ccc2s1)N1c2ccccc2Sc2ccc(C(F)(F)F)cc21,nt,nt,nt,-6%,nt,nt
COc1ccccc1-c1cc(C(=O)Nc2cc(C)n(Cc3ccc(Cl)cc3)n2)no1,24%,-2%,16%[12.7 µM],16%,40µM*,-1%
Cc1ccccc1NC(=O)c1cccc(NC(=O)c2ccco2)c1,9%,-28%,31%,19%,20%,-13%
Cc1ccc(C2C=C(c3ccccc3)Nc3nc(NS(=O)(=O)c4ccccc4)nn32)cc1 (stereo unspecified),48%,2%,14µM*,?,nt,-8%
Cc1cc(NC(=O)CCN2CCN(C/C=C/c3ccccc3)CC2)ccc1Br,1%,?,21%[0.501 µM],6.3µM*,?,-29%
S=C(NCc1ccccc1)N/N=C/c1c2ccccc2c(Cl)c2ccccc12,nt,nt,nt,18µM*,nt,nt
SMILES,HP1b chromo inh,BAZ2B inh,G9a inh,ALOX12 inh,Sfp PPTase inh,JMJD2A Tudor
FC(F)(F)c1cccc(N2CCN(C(=S)NC3CCCCC3)CC2)c1,36%,2%,8%,50µM*,5%,-10%
CC(C)n1nc(C(=O)Nc2nc(-c3ccc(F)cc3)cs2)c2ccccc2c1=O,nt,nt,nt,19%,nt,nt
O=C(CN1C(=O)COc2ccc(C(=O)COc3ccc(F)cc3)cc21)NCCc1ccccc1,nt,nt,nt,22%,nt,nt
C=CCOc1ccc(/C=C/C(=O)N2CCCN(S(=O)(=O)c3c(C)noc3C)CC2)cc1,19%,-5%,45µM*,-2%,nt,-6%
CC(=O)C1=C(O)C(=O)N(Cc2cccnc2)C1c1ccccc1 (stereo unspecified),41%,1%,?,-26%,-8%,-7%
COc1ccc(N2CCN(C(=O)COC(=O)c3ccc(C)o3)CC2)cc1,6%,-9%,50µM*,-18%,nt,-17%
O=C1C(N2CCN(S(=O)(=O)c3cc(F)cc(F)c3)CC2)CCN1Cc1ccccn1 (stereo unspecified),nt,nt,nt,11%,nt,nt
C/C(=N/O)c1ccc(-n2ccnc2)cc1,nt,nt,nt,-29%,nt,nt
COc1ccc2c(c1)NC(c1cc(Cl)cc(Cl)c1O)c1cccn1-2 (stereo unspecified),26%,-10%,?,32µM*,4%,-16%
Cn1nccc1CN1CCn2c(nnc2C2CCCNC2)C1 (stereo unspecified),nt,nt,nt,55%[176 µM],nt,nt
Cc1cc(C)c(C)c(S(=O)(=O)Nc2ccc(N)c([N+](=O)[O-])c2)c1C,nt,nt,nt,-9%,nt,nt
O=C(/C=C/c1ccc2c(c1)OCO2)Nc1c(C(=O)O)[nH]c2ccccc12,-16%,?,11µM*,?,6%,?
COc1ccc(NC(=O)CCC(=O)N/N=C/c2ccc([N+](=O)[O-])s2)cc1,15%,?,-6%[59 µM],-21%,6%,-29%
CCCCn1c(N)c(N(CCOC)C(=O)c2cc(-c3ccc(F)cc3)nc3ccccc23)c(=O)[nH]c1=O,36%,2%,45µM*,?,nt,-10%
COc1cccc(-c2n[nH]c(=S)n2Cc2ccco2)c1OC,14%,-5%,?,-20%,-6%,7.9µM*
Cn1cc(CN2CCN(Cc3cccc(F)c3)CC2)ccc1=O,nt,nt,nt,-6%,nt,nt
O=[N+]([O-])c1ccc(CNc2ccc(Cl)cc2)s1,?,35µM*,45µM*,?,3%,?
CCOc1cc(C=NNC(=O)c2cccc(S(=O)(=O)N3CCCC3)c2)ccc1O,47%,nt,nt,13%,nt,-28%
Cc1cccc(C(C)(C)C)c1OCCOCCN1CCCC1,-49%,-28%,?,-28%,1%,2.2µM*
Cc1ccc(Cc2c(-c3ccco3)nc3c4ccccc4ccn23)cc1,nt,nt,nt,5µM*,nt,nt
S=C(NCCCCc1ccccc1)NCc1ccccc1,46%,-22%,55%,343%,3%,-10%
Nc1cccc(Nc2ncnc3ccccc23)c1,20%,50µM*,-14%[0.501 µM],0%,?,4%
CCN(CC)S(=O)(=O)c1ccc(Cl)nc1,29%,nt,-32%,52%,4%,12%
CCCCCNC(=O)c1ccncc1,nt,nt,nt,-15%,nt,nt
CCCCCN1C(=O)/C(=C/c2c(N3CCc4ccccc4C3)nc3ccccn3c2=O)SC1=S,?,nt,nt,-9%,nt,40µM*
O=C1C(=O)N(CCN2CCOCC2)C(c2ccncc2)/C1=C(/O)c1ccc2c(c1)OCO2 (stereo unspecified),24%,4%,?,?,-19%,-27%[11.4 µM]
